The list is not random: actives were taken first. Their share in the collection is about 4.1%.
TROY NFkB inh = inhibitors of TROY-driven NF-kB signaling, primary screen, Q293 LMP1-TROYcd cells, NF-kB luciferase, uHTS; Q293 LMP1-TROYcd NF-kB luciferase reporter, 4 h; inhibition, % at 10 µM; 360,000 compounds, 0.98% hits;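 active = compounds whose plate-normalised and pattern-corrected inhibition of the luciferase reporter signal at the single screening dose is 50% or more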
LMP1 NFkB inh = EBV LMP1-driven NF-kappaB luciferase reporter inhibitors, primary screen, cell-based, luminescence, single point; 350,000 compounds, 0.69% hits; inhibition, % at 12.5 µM; LMP1-induced NF-kappaB luciferase reporter cells; in the data active = inhibition above about 41%; inconclusive = no clear call, values can overlap the other calls;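 also: 0% = neutral control wells and 100% = reference inhibitor control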
TWEAK-Fn14 inh = inhibitors of TWEAK-Fn14 signaling, primary screen, luciferase reporter cells, uHTS. TWEAK-stimulated Fn14 reporter cells, luciferase luminescence, 8 h. inhibition, % at 10 µM. 360,000 compounds, 2% hits. AID 1159606, 2016; in the data active = inhibition above about 50%
Peg3 promoter = Peg3 promoter-driven luciferase inhibitors, primary screen, cell-based, HeLa, luciferase luminescence. HeLa PEG-Prom luciferase reporter, overnight. inhibition, % at 20 µM. 360,000 compounds, 1.7% hits;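 active = inhibition of at least 50% at 20 µM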
Shn3 inh set2 = reduction of Shn3 3'UTR firefly luciferase signal, primary screen, Schnurri-3 inhibitor project, cell-based, Clone20 osteoblasts, set 2; Clone20 osteoblast Shn3 3'UTR firefly luciferase, 24 h; inhibition, % at 12.5 µM; 360,000 compounds, 0.52% hits;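 active = mean inhibition of at least 75% with every replicate also reaching 75%; inconclusive = mean inhibition at least 75% but some replicate below; inactive = mean inhibition below 75%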;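 also: 0% = median of neutral control wells and 100% = pilot-screen positive control compound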
MITF TRPM1 inh = inhibitors of MITF-dependent TRPM1 promoter reporter, primary screen, cell-based, SK-MEL-5, single point, luciferase; SK-MEL-5 TRPM1 promoter luciferase, 24 h; inhibition, % at 12.5 µM; 330,000 compounds, 0.83% hits;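 active = mean inhibition across replicates of 60% or more, whatever share of single replicates reaches that level; inconclusive = some that reach 60%, reason not given; inactive = mean inhibition across replicates below 60%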
* marks the source's active call; other numbers are inactive results; ? = inconclusive; . = no result given.

SMILES | TROY NFkB inh | LMP1 NFkB inh | TWEAK-Fn14 inh | Peg3 promoter | Shn3 inh set2 | MITF TRPM1 inh
Nc1c(N(Cc2ccco2)C(=O)COc2ccccc2F)c(=O)[nH]c(=O)n1Cc1ccccc1 | 26 | 4 | 27 | 0 | 9 | -4
Cc1ccc(C(=O)N/C(=C\c2ccc(-c3ccccc3[N+](=O)[O-])o2)C(=O)NCCCN(C)C)cc1 | 5 | 7 | 25 | -34 | 12 | 70*
O=C(NC(=S)Nc1nc2ccccc2s1)c1ccco1 | 11 | -21 | 29 | -275 | -49 | 0
Cn1cccc1/C=N/NC(=O)c1sc2ccccc2c1Cl | . | -2 | 51* | -242 | -36 | -39
O=C(Nc1cccc2ccccc12)ON=C1CCCCC1 | 76* | . | 81* | -61 | -10 | .
O=C(COC(=O)/C=C/c1ccc(F)cc1)Nc1ccc2[nH]c(=O)[nH]c2c1 | -14 | -3 | 15 | 5 | -4 | -7
O=C(O)c1ccc(N=Nc2c(O)[nH]c3cc(Cl)ccc23)cc1 | -61 | -95 | 55* | -192 | -50 | -102
Cc1c(C#N)c(NC(=O)CCl)n(Cc2cccs2)c1C | 17 | -30 | 6 | 50 | 97* | 77*
CCCc1cc(=O)[nH]c(SCC(=O)NCCN2C(=O)CSC2=O)n1 | -9 | 19 | 14 | -8 | -16 | 2
Cc1cc(C)c2nc(N3CCCC(C(=O)NC4CCCC4)C3)sc2c1 (stereo not drawn) | -11 | -24 | -4 | -155 | -18 | -26
CCCN(C(=O)c1cccs1)c1c(N)n(Cc2ccccc2)c(=O)[nH]c1=O | -5 | 2 | -3 | 2 | -19 | 0
Cc1cc(SCC(=O)N/N=C/c2ccc(O)cc2O)c(C)cc1Br | 17 | 38 | -6 | 31 | 93* | 24
O=[N+]([O-])c1cccc2nc3ccccc3c(NCCCn3ccnc3[N+](=O)[O-])c12 | -20 | 3 | -27 | 99* | -4 | 82*
Cc1cccnc1NC(=O)C1CC(=O)N(c2ccc3c(c2)OCCO3)C1 (stereo not drawn) | 10 | 0 | 5 | 4 | -5 | 3
O=C(O)CCC(=O)NNC(=O)c1cccs1 | 0 | -7 | 0 | 2 | -5 | -4
FC(F)(F)c1ccccc1-n1c(-c2ccco2)n[nH]c1=S | 25 | 12 | 88* | -8 | -2 | 1
C[C@@H]1CN([C@@H](C)CO)C(=O)c2cc(NC(=O)C3CCCCC3)ccc2O[C@@H](C)CCCCO[C@H]1CN(C)S(=O)(=O)c1ccc(Cl)cc1 | -7 | 3 | -10 | 16 | 16 | .
CN(CC(=O)Nc1cccc(F)c1)CC(=O)N(C)CC(=O)Nc1ccccc1Br | 7 | 73* | -11 | 18 | -21 | 10
CN(Cc1ccc(OCC(O)CN2CCCCC2)cc1)Cc1ccnc2ccccc12 (stereo not drawn) | 5 | 13 | 24 | 11 | 87* | 15
CN(CC(=O)Nc1c(Cl)cccc1Cl)C(=O)c1cc(-c2cccs2)nn1-c1ccccc1 | -7 | -3 | -1 | 22 | 11 | -1
C=CC[C@H](CC(=O)N(CCO)Cc1ccccc1)C(=O)NC[C@H](OC(=O)[C@@H](CC=C)Cc1ccc(F)cc1)c1ccccc1 | 43 | 4 | 37 | 60* | 89* | 17
CC1C(=O)N(Cc2cn(Cc3ccco3)nn2)CCS(=O)(=O)N1Cc1ccc(-c2ccc(F)cc2)cc1 (stereo not drawn) | 3 | -2 | 11 | 5 | -16 | .
COc1ccc(OC)c(NC(=O)C2(C)CCN2C(=O)Cc2ccc(Cl)cc2Cl)c1 (stereo not drawn) | 13 | . | 65* | 7 | 7 | .
CSc1nc(N)nc2c1ncn2CC(=O)NCCNc1ccc([N+](=O)[O-])cn1 | -2 | 1 | -2 | -2 | -14 | -3
CC(C)(C)NC(=O)C[C@H]1C[C@H](C(=O)N2CCCCC2)[C@@]2(CCc3ccccc3)c3[nH]c4cc(-c5ccco5)ccc4c3CCN2C1=O | 3 | 3 | 3 | 16 | 12 | -3
